Measured values taken from PubChem BioAssay AID652257 (The Scripps Research Institute Molecular Screening Center, 2013).
The whole screen tested about 370,000 compounds, of which about 4,800 (1.3%) were called active.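 The calls were made as follows: active = inhibition above about 21% made by adding two undisclosed values (limit read from the data); inactive = the rest.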 What follows is part of a selection rich in actives, with near analogues and random picks from the rest.

Molecular target: Protein arginine N-methyltransferase 1 (Homo sapiens) (UniProt Q99873)
Sequence (Q99873 whole entry, looked up): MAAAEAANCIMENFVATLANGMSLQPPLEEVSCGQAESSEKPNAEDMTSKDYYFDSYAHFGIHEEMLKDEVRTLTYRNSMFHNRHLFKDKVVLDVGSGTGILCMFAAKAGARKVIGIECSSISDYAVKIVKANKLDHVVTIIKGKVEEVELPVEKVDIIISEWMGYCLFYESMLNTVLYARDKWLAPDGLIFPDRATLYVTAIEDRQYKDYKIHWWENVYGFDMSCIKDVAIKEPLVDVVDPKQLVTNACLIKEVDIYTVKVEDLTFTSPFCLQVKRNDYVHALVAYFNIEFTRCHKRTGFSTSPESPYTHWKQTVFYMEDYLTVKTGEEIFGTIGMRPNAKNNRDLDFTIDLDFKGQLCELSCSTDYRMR
Assay: PRMT1 methyltransferase inhibitors, primary screen, biochemical, fluorescence polarization (AID 652257)
Settings: recombinant PRMT1, activity-based probe fluorescence polarization; at 2.79 µM; stronger effect = higher value

Compound	inhibition
NS(=O)(=O)c1ccc(NC(=S)NC(=O)c2cccnc2)cc1	0.33% (inactive)
CCC(=O)N(Cc1cc2ccccc2[nH]c1=O)c1ccc(OC)cc1	1.11% (inactive)
CN1CCCc2nc(-c3ccccc3)ccc21	-1.81% (inactive)
CN(C)c1ccc(C(CC(=O)O)C(=O)O)cc1 (stereo unspecified)	39.2% (active)
COc1ccc(-n2c(SCC(=O)Nc3ccc(C)c(Cl)c3)nc3ccccc3c2=O)cc1	0.06% (inactive)
CC(C)(C)NC(=O)CSC(=Nc1ccccc1F)NC#N	8.54% (inactive)
Cc1c(C#N)c(NC(=O)c2ccccc2)n(Cc2ccccc2)c1C	-3.16% (inactive)
O=C(CSc1nc2c(c(=O)[nH]1)CCCC2)N1CCCCC1	-3.61% (inactive)
O=C(/C=C/c1cn(-c2ccccc2)nc1-c1ccc2c(c1)OCCO2)NCCCN1CCOCC1	3.18% (inactive)
CC(=O)O[C@@]1(C(C)=O)CCC2[C@H]3C=C(C)C4=CC(=O)CC[C@@]4(C)C3CC[C@]21C (stereo partly specified)	-2.39% (inactive)
C#CCCN([C@H](C(=O)OC)C(C)C)S(=O)(=O)c1ccc(F)cc1Br	1.71% (inactive)
C=CCN(C)CC#Cc1ccccc1	-2.36% (inactive)
Cc1ccc(S(=O)(=O)C2(S(=O)(=O)c3ccc(C)cc3)CCCC2)cc1	1.95% (inactive)
CN(C)C(CNC(=O)CCCOc1ccccc1)c1ccco1 (stereo unspecified)	-0.86% (inactive)
CC(C)N1CCCCC(NC(=O)C(C)(C)C)C1=O (stereo unspecified)	-1.77% (inactive)
COc1cccc(Cn2cc(COC(=O)Nc3ccc(F)cc3)nn2)c1	0.72% (inactive)
CC(=O)N1CC[n+]2c(-c3ccc([N+](=O)[O-])cc3)csc21	52.3% (active)
COC(=O)[C@]12C[C@H](CC(=O)N3CCN(C(=O)C4CC4)CC3)C(=O)N(CCC3=CCCCC3)C1=C[C@H](C(C)C)O[C@@H]2C1CC1	1.61% (inactive)
O=C(COC(=O)c1ccc2c(c1)OCCO2)NCc1ccccc1Cl	-2.85% (inactive)
CC(C)(C)C1C/C(=C/c2ccco2)C(=O)/C(=C/c2ccco2)C1 (stereo unspecified)	24.6% (active)
CCCC(NC(=O)c1ccccc1)c1nc2ccccc2n1Cc1ccc(C(=O)OC)o1 (stereo unspecified)	-1.43% (inactive)
CC(C)(C)NC(=O)COc1ccc(CNc2ccc3[nH]c(=O)[nH]c3c2)cc1	35.9% (active)
COC(=O)c1cc(S(=O)(=O)N2CCN(c3ccccc3C)CC2)cn1C	-0.8% (inactive)
CCC(=O)OCCCN1C(=O)CCC12CCC(c1ccccc1)CC2 (stereo unspecified)	0.61% (inactive)

Compound	inhibition
Cc1ccc(NC(=O)c2cc(-c3ccc(C)o3)nc3ccccc23)nc1	47.4% (active)
O=C(CCl)NC1CCCCN(Cc2cccc(C(F)(F)F)c2)C1=O (stereo unspecified)	3.41% (inactive)
Cc1cccc(OCCCC(=O)Nc2ccc(S(=O)(=O)N3CCCC3)cc2)c1	0.23% (inactive)
COc1ccc(COCCN2CCN(S(=O)(=O)c3ccccc3)CCC2=O)cc1	1.29% (inactive)
CC(=O)NC(CC(=O)Nc1nc(-c2ccccc2)c(C(C)=O)s1)c1ccccc1 (stereo unspecified)	1.97% (inactive)
COc1cc(Cl)cc(C2NC(=O)NC(C)=C2C(=O)NCc2ccccc2)c1O (stereo unspecified)	0.85% (inactive)
CN(CCc1ccccc1)C(=O)Cn1nc(-c2ccccc2)ccc1=O	-1.41% (inactive)
COc1ccc(NC(=O)CN(C)C(=O)c2cc(C)oc2C)cc1	-0.84% (inactive)
O=C(C[C@H]1C[C@H](C(=O)N2CCOCC2)[C@@]2(CCC3CCCC3)c3[nH]c4ccc(Cl)cc4c3CCN2C1=O)NCc1ccco1	-5.92% (inactive)
Cc1ccc2nc(SCc3nnc(-c4ccccc4[N+](=O)[O-])o3)c(C#N)cc2c1	-0.9% (inactive)
C[C@@H]1CN([C@@H](C)CO)C(=O)c2cccc(NC(=O)Nc3cccc4ccccc34)c2O[C@H]1CN(C)S(=O)(=O)c1ccccc1F	-7.41% (inactive)
Cc1sc2nc(CSCC(=O)Nc3c(Cl)cccc3Cl)[nH]c(=O)c2c1C	13.1% (inactive)
CCCCN1CC(CO)Oc2cccc(F)c2S1(=O)=O (stereo unspecified)	-3.97% (inactive)
CC1CCN(C(=S)c2ccc(-c3ccc(Cl)cc3Cl)o2)CC1	31.8% (active)
COC1=CC(=O)OC(c2ccc(OC)cc2)C1 (stereo unspecified)	-1.99% (inactive)
COC(=O)C[C@H]1CC[C@H]2[C@H](COc3ccc(NC(=O)C4CC4)cc3C(=O)N2C)O1	1.52% (inactive)
CCCC(O)(c1ccccc1)C(c1ccccc1)c1ccccn1 (stereo unspecified)	3.01% (inactive)
COc1ccccc1C(=O)NN1C(=O)C2C3C=CC(O3)C2C1=O (stereo unspecified)	35.6% (active)
O=C(C1CCCN1S(=O)(=O)c1ccccc1)N1CCc2ccccc2C1 (stereo unspecified)	-6.97% (inactive)
O=C(c1ccc(S(=O)(=O)NCc2ccco2)cc1)N1CCN(c2ccccc2)CC1	-5.34% (inactive)
Clc1ccc(Nc2ccc3ccccc3n2)cc1	-3.42% (inactive)
COC(=O)c1cccc(Cn2ccc3ccc(-c4ccc5ccn(C(=O)c6ccccc6C)c5c4)cc32)c1	1.92% (inactive)
COC(=O)[C@H](C(C)C)N1CCc2nnn(Cc3ccc(C)cc3)c2-c2ccccc2S1(=O)=O	0.49% (inactive)
NC(=O)C[C@@H]1NC(=O)CNC(=O)c2cc([N+](=O)[O-])cc(I)c2NCCC(C(N)=O)NC1=O (stereo partly specified)	-3.5% (inactive)

Compound	inhibition
CC1CCN(C(=O)c2ncn3c2C(=O)N[C@@H](C)C3)CC1	-0.43% (inactive)
CN1C(=O)c2cccc3c(N)ccc(c23)C1=O	183% (active)
C1CC1Cc1noc(CN2CCN(CC3CC3)CC2)n1	-0.03% (inactive)
COC(=O)c1cccc(Cn2ccc3ccc(-c4ccc5ccn(C(=O)C6CCCCC6)c5c4)cc32)c1	3.39% (inactive)
CCC(=O)c1c(CC)c2n3c1=CC[C@H]3CC(Br)C=2 (stereo partly specified)	0.28% (inactive)
CC1CCc2c(nc3ncnn3c2Nc2ccc(OC(F)(F)F)cc2)C1 (stereo unspecified)	0.92% (inactive)
CCOC(=O)[C@@]12CN(C(=O)OC(C)(C)C)CC=C1N(Cc1ccc(OC)cc1)C(=O)[C@H]2CC(=O)NCc1ccc(OC)c(OC)c1	-3.24% (inactive)
CCOC(=O)C1=C(CSc2nnnn2C)N(C)C(=O)NC1c1ccccc1 (stereo unspecified)	-1.87% (inactive)
CN(C)c1ccc(Nc2c3c4c(cccc4n(C)c2=O)C(=O)c2ccccc2-3)cc1	56.4% (active)
CCOC(=O)[C@]12CCCC=C1N(Cc1ccc(OC)cc1)C(=O)[C@@H]2CC(=O)N1CCOCC1	-1.02% (inactive)
Cc1ccc(C(NC(=O)N2CCCC2)C(Cl)(Cl)Cl)cc1F (stereo unspecified)	-0.94% (inactive)
O=S(=O)(c1ccc(SCc2ccc(Br)cc2)nc1)N1CCOCC1	0.76% (inactive)
N#CCC[C@H]1CC[C@]2(CCCN(Cc3ccc(Cl)cc3)C2)O1	1.93% (inactive)
COc1ncnc2c1N=C1CC(C)(C)CC(N)=C1S2	33.2% (active)
Cn1c(=O)[nH]c(=O)c2c1[nH]c(=S)n2Cc1ccccc1	4.37% (inactive)
O=C1Nc2ccccc2C1=NN=Cc1ccco1	-4.47% (inactive)
c1ccc(C(=NNc2nc3ccccc3s2)c2ccccn2)cc1	27.5% (active)
CCc1ccc(-n2c(=S)sc3c(=O)n(-c4ccccc4OC)c(=S)[nH]c32)cc1	84.4% (active)
COc1ccc(C)cc1NC(=O)CSc1nc(SC)ns1	16% (inactive)
O=C(COC(=O)Cc1ccc(F)cc1)Nc1cc(S(=O)(=O)N2CCOCC2)ccc1N1CCCC1	-0.54% (inactive)
O=C(CSc1ccc(/C=N/NC(=O)c2cccc(F)c2)o1)Nc1ccccc1	2.86% (inactive)
CCN(C(=O)[C@@H](C1CC1)[C@@H](O)c1ccc2ccccc2c1)c1ccccc1	-0.98% (inactive)
O=S(=O)(c1ccc(Sc2nnc3ccccn23)nc1)N1CCOCC1	65.8% (active)
